High-throughput results from PubChem BioAssay.
MCF10A rereplic – DNA re-replication induction in MCF 10a cells | MCF 10A DNA re-replication, Hoechst nuclear intensity, 48 h | Potency, µM (titrated, usually from 46.1 µM), for inactives: at the top dose activity, positive = re-replication, actives largely listed as activators | 350,000 tested, 2.9% active | AID 624296; also: % of control where 0% means no effect; nearly all actives have a fitted effect of over 50% in size
Integrin act MD – activators of alpha7 integrin expression for muscular dystrophy | alpha7betagal myoblasts, beta-gal FDG fluorescence, 48 h | Potency, µM (doses to about 38.3 µM), inactives show top-dose activation, most hits filed as activators | 350,000 tested, 0.064% active | AID 624291;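 also: 100% = response of the positive control SU9516; nearly all actives have a fitted effect of over 60% in size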
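Alpha7betagal+/- myoblasts (passage 13) were plated 16-24 hr, then exposed to compounds (1:260 dilution of DMSO stock) for 48 hours at 37C. After MPER lysis, β-galactosidase reporter activity was read as FDG fluorescence (ex 480/em 540) after 30 minutes.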
SW480 rerep – induces DNA re-replication in SW480 colon adenocarcinoma cells; SW480 DNA re-replication, Hoechst DNA content imaging, 48 h; Potency, µM (doses to about 46.1 µM), for the others: at the highest dose re-replication activation, most hits filed as activators; 340,000 tested, 1.8% active; also: % of control where 0% means no effect; nearly all actives have a fitted effect of over 55% in size
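Readout is total intensity of Hoechst-stained nuclei, excited at 405 nm and collected at 500-530 nm. Compound treatment lasted 48 hr at 37 C in 5% CO2 before staining.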
Mito fusion yeast – blocks mitochondrial division or promotes mitochondrial fusion | S. cerevisiae fusion-defective mutant growth rescue, CellTiterGlo 48 h | 320,000 tested, 0.23% active | AID 485298 | Potency, µM (series often up to 46.1 µM), for the others: at the highest dose growth rescue (activation), most hits filed as activators; also: % of control where 0% means no effect; nearly all actives have a fitted effect of over 45% in size
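Read-out: ATP-based luminescence (CellTiterGlo, 10 min ambient) reporting growth of fusion-defective ts yeast after 48 hours at 37C on glycerol/ethanol YPEG medium in the presence of compound.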
A-T KAP1 phos – potential ataxia-telangiectasia treatments restoring KAP-1 phosphorylation | 320,000 tested, 0.19% active | F2112 A-T fibroblasts, KAP-1 phosphorylation AlphaLISA; neocarzinostatin DNA damage 30 min before lysis | Potency, µM (highest dose often 57.5 µM), inactives show at the highest dose activation, usual class: activators; also: % of control where 0% means no effect; nearly all actives have a fitted effect of over 45% in size
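ATM-like activity read as KAP-1 phosphorylation via AlphaLISA donor/acceptor antibody pairs after lysis and 6 hr at 25C. Cells were ATM-null patient fibroblasts (F2112, hTERT), dosed 60 min, then exposed to the DSB inducer NCS for 30 min.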
Numbers without * were called inactive; ? = inconclusive; nt = not tested or not shown; [ ] = dose if it differs, or a comment. Rows were chosen to be rich in hits. Some 4.2% of all compounds tested hit in one or more screens of this group. Calls follow the shape of the dose curve; as a rule, active = well fitted activation curve with a large enough effect; inconclusive = small, poorly fitted or top-dose-only effect; inactive = no such curve, though single readings can be large or run the other way. Potency is read from the fitted curve at half-maximal effect.

SMILES	MCF10A rereplic	Integrin act MD	SW480 rerep	Mito fusion yeast	A-T KAP1 phos
Cc1cc(C)c2sc(NC(=O)c3ccc([N+](=O)[O-])o3)nc2c1	20.6µM*	-14.8%	?	-25.1%	-10.0%
CCOC(=O)C(=Cc1ccc(-n2ccnc2)cc1)C(=O)OCC	2.59µM*	-61.7%	6.51µM*	-2.9%	23.1%
CCc1ccc(NC(=S)/N=C(\N)Nc2nc(C)c3cc(CC)ccc3n2)cc1	?	-21.3%	4.61µM*	3.9%	-1.7%
COc1ccc([C@]23Cc4ccccc4C(O2)C2=C(O3)C(=O)c3ccccc3C2=O)cc1	nt	nt	nt	-0.2%[9.22 µM]	2.3%[11.5 µM]
COC(=O)NC(=C(Cl)Cl)S(=O)(=O)c1ccccc1	7.31µM*	-56.9%	?	-2.8%	nt
c1ccc2c(c1)CCC[C@H]2Nc1nc2ccccc2[nH]1	nt	nt	nt	-9.6%	nt
COc1cccc(CNC(=O)c2nnn(CC(=O)Nc3ccc(C)c(C)c3)c2N)c1	-188.7%[0.0737 µM]	8.7%	-10.1%	0.6%	9.8%
C=C(C)C(=O)Oc1ccc(N=Nc2ccc(C)cc2)ccc1=O	16.4µM*	-49.9%	?	nt	nt
COc1ccc2c(c1)OC[C@H]1[C@H]2N2C(=O)CN(Cc3ccc(C)cc3)C(=O)[C@@]2(C)[C@H]1c1ccccc1	56.4%	24.5%	-4.4%	?	0.5%
CCC(=O)Nc1sc2c(c1C(N)=O)CCC2	-10.7%	43.0%[7.66 µM]	0.6%	-0.3%	-0.8%
Cc1ccc(-n2cc(CNCCn3nc(C)cc3C)c(-c3ccc(F)cc3)n2)cc1	?	10.5%	18.4µM*	-21.9%	7.4%[11.5 µM]
CC(=O)Nc1ccc(NC(=O)/C=C/c2ccc3c(c2)OCO3)cc1	?	-27.5%	0.2%	-3.7%	-1.2%
NC(=S)N/N=C/c1ccccc1OCCSc1ccc(Cl)cc1	20.6µM*	-55.0%	?	18.4%	-0.9%
CN(C=O)CP(=O)(O)CN1CCCCC1	nt	nt	nt	0.9%	-1.3%
Nc1c(C(=O)N/N=C/c2cccnc2)oc2nc(-c3ccccc3)cc(-c3ccco3)c12	18.4µM*	16.9%	?	1.5%	-12.3%
CC(Oc1ccc(Cl)cc1Cl)c1nc(-c2ccc(NC(=O)c3ccncc3)cc2)no1 (stereo not given)	23.1µM*	-58.8%	?	?	-2.5%
CCOc1ccc(C(=O)COC(=O)c2cc([N+](=O)[O-])ccc2N2CCOCC2)cc1	?	-0.4%	4.11µM*	-3.6%	-11.1%
CCCCc1ccc(NC(=O)CSC2=C(C#N)C(c3ccco3)C3=C(CCCC3=O)N2)cc1 (stereo not given)	3.98µM*	-36.5%	20.6µM*	3.1%	-3.8%
CSc1nsc(/C=C/Nc2ccc(O)cc2C)c1C#N	?	-12.4%	23.1µM*	-0.9%	3.7%
C=CCn1c(C)c(/C=C/c2cc[n+](C)cc2)c2ccccc21	?	-77.2%	14.6µM*	-5.6%	7.3%
O=C1C=CC(=O)N1CCNc1ncc(C(F)(F)F)cc1Cl	5.8µM*	-0.5%	8.2µM*	1.8%	-5.6%
NNC(=O)c1nn(-c2ccc(Cl)cc2)cc1O	7.4%	?	20.6µM*	0.2%	2.4%
O=C/C(=C\Nc1ccc(Cl)cn1)c1nc2cc(Cl)ccc2o1	16.4µM*	0.0%	2.1%	-1.6%	nt
CC12CCC(=O)N1C(C(=O)N1CCN(c3cccc(Cl)c3)CC1)CS2 (stereo not given)	12.0%	8.8%	-4.1%	2.8%	-1.4%
COC(CNC(=O)C1CCCN1C(=O)OCc1ccccc1)OC (stereo not given)	-2.6%	-11.1%	-12.2%	-4.9%	-3.8%
SMILES	MCF10A rereplic	Integrin act MD	SW480 rerep	Mito fusion yeast	A-T KAP1 phos
CCOc1ccc(C(O)(c2ccccc2)C(CN2CCCC2)c2ccccc2)cc1 (stereo not given)	122.1%	-15.0%	20.6µM*	-16.1%	5.4%
Cc1cc(NS(C)(=O)=O)c(=O)n(Cc2c(F)cccc2Cl)c1	4.8%	22.0%	-10.5%	-1.6%	-1.0%
COc1ccc(OC)c(NC(=O)COC(=O)c2ccc(S(=O)(=O)N3CCCCC3)cc2)c1	nt	-10.7%	nt	nt	nt
CCC(C(=O)NC(C)(C)C)N(Cc1ccc(OC)cc1)C(=O)c1snc(C(N)=O)c1N (stereo not given)	nt	3.9%	nt	nt	nt
Cc1cc(C)cc(NC(=O)Cn2nnc(-c3ccccc3F)n2)c1	nt	nt	nt	-3.1%	nt
Cc1ccc(-c2cnc3cc(C)nn3c2)cc1	2.4%	4.7%	-3.5%	20.3%	1.2%
Cc1ccc(/C=C/c2nc3ccccc3c(=O)[nH]2)cc1	?	0.0%	?	-2.7%	2.9%
Cc1cc(=O)[nH]c(N2CCCCC2)n1	1.5%	-4.6%	-0.6%	nt	nt
O=C(NNC(=S)NC(=O)c1ccccc1)c1cccnc1	1.5%	?	0.8%	-0.1%	1.9%
CSc1cccc(NC(=S)NC(=O)CCc2ccccc2)c1	16.4µM*	17.9%	?	-8.8%	4.1%
COC(=O)C1=C(C)Nc2nnnn2C1c1cccnc1 (stereo not given)	6.6%	14.3%	1.2%	1.4%	15.9%
CCOC(=O)C1CCN(Cc2cc(Cl)c3ccccc3c2O)CC1	18.4µM*	-64.8%	?	-30.1%	?
COc1cc(/C=N/Nc2ccc(C(=O)O)cc2)ccc1O	-1.2%	15.5%	-4.1%	-9.1%	-2.8%
O=C(COC(=O)c1ccc(F)cc1F)NC1CC1	?	17.1%	-19.5%	-2.0%	3.3%
COc1ccc(OC)c(Nc2cc3ccccc3c(=O)[nH]2)c1	16.4µM*	-21.3%	20.6µM*	nt	nt
CSc1nc(Sc2ccccc2Cl)c2ccccc2n1	23.1µM*	-31.1%	?	13.8%	1.9%
Cc1ccsc1C1Nc2ccccc2C(=O)N1O (stereo not given)	0.8%	-16.3%	16.4µM*	4.2%	-3.8%
COc1ccc(/C=N/Nc2cc(C)nc(-n3nc(C)cc3C)n2)cc1	?	-37.5%	?	-1.9%	6.2%
COc1ccc(C2=NN(CCC(=O)NCc3cccs3)C(=O)CC2)cc1	-1.5%	-17.4%	-4.5%	1.0%	1.5%
Cc1ccc(C)c(S(=O)(=O)N2C(=S)NC(=O)C2C(C)C)c1 (stereo not given)	?	-2.2%	-4.9%	17.2%	-5.9%
COc1ccccc1/C=C/C1(C(=O)NC2CCCC2)CC(=O)N1c1ccc(F)cc1 (stereo not given)	?	-43.3%	16.4µM*	28.4%	nt
COc1ccc(OC)c2sc(N(CCCN(C)C)C(=O)c3ccc(S(=O)(=O)N4CCc5ccccc5C4)cc3)nc12	nt	nt	nt	-10.4%	-8.2%
